Screening data as filed in PubChem BioAssay.
An excerpt weighted towards active compounds, which were near 3.2% of everything screened.
DENV2 CPE rescue = protects cells from dengue virus 2 cytopathic effect. DENV2-infected cells, cytopathic effect rescue, plate reader. CPE inhibition, % at 9.99 µM. 350,000 tested, 1.7% active. AID 651640; in the data active = CPE inhibition above about 20%, passing the limit was not always enough; inconclusive = no clear call, values can overlap the other calls; tested in BHK-21 cells
CaV13 ICDI inh = Disruptors of the CACNA1D IQ motif to Ca2+-dependent inactivation inhibitor domain association, primary screening, Förster resonance energy transfer in intact living …; AID 743397; HEK cells, CFP/YFP FRET ICDI-IQ, plate reader, 10 min; percent FRET-ratio fall versus neutral wells; 340,000 tested, 0.098% active; inhibition, % at 12.3 µM;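 active = mean replicate inhibition of at least 30% and at least 1% of replicates passing that level; inconclusive = only one of the two criteria is met; inactive = neither criterion is met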
INS-1E GSIS act = primary screen for activators of insulin secretion dependent on glucose, INS-1E cells, GLuc reporter luminescence | activation, % at 16.6 µM | 370,000 tested, 0.61% active | INS-1E GLuc reporter insulin secretion, 2-3 h;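 active = lowest replicate activation of at least 40%, so every replicate reaches that level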
rRNA inh HTS = selective bacterial rRNA inhibition in E. coli; E. coli WT GFP vs humanized-ribosome RFP mutants, fluorescence, 24 h; hits give low values; DMSO median 0, no signal -100; GFP signal change (wild-type ribosome), % (test concentration not listed); 350,000 tested, 1.6% active;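 active = significant combined selectivity score with lowered wild-type GFP, culture density cut under 30%, mutant RFP and density less affected; inactive = any of these conditions unmet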
ERAP1 inh = ERAP1 (human) enzyme inhibition | Q9NZ08 | recombinant ERAP1, Leu-AMC fluorescence, 60 min | inhibition, % at 10.7 µM | 340,000 tested, 0.15% active | AID 652197;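 active = mean replicate inhibition of at least 30%, or all replicates individually reaching that 30% level; inactive = mean below 30% and not every replicate reaching it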
PGC1a acetyl inh = modulators of PGC1a acetylation; U2OS PGC1a acetylation, AlphaScreen anti-acetyl-lysine; with virally co-expressed GCN5 acetyltransferase; inhibition, % at 15.6 µM; 350,000 tested, 0.17% active; AID 651687;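 active = every replicate shows inhibition of at least 40%; inconclusive = mean inhibition at least 40% but some replicate below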
Numbers stand for hits; 0 = inactive; ? = inconclusive; - = not tested or not shown.

SMILES	DENV2 CPE rescue	CaV13 ICDI inh	INS-1E GSIS act	rRNA inh HTS	ERAP1 inh	PGC1a acetyl inh
O=C(C[C@@H]1C[C@H]2c3cc(NS(=O)(=O)c4ccc(F)cc4)ccc3O[C@H]2[C@@H](CO)O1)NCc1cc(F)ccc1F	0	-	0	0	0	0
CCOC(=O)c1c(C)[nH]c(C)c1S(=O)(=O)NCC1CCN(Cc2ccccc2F)CC1	0	0	0	0	0	0
COc1ccc([N+](=O)[O-])c(S(=O)(=O)c2ccccc2)n1	0	0	-	0	0	0
C[C@H]1CC=CC[C@@H](c2ccc3c(c2)OCO3)NC(=O)[C@H](Cc2ccccc2)N(C)C(=O)c2ccccc2O1 (mixture of isomers)	-	-	0	0	-	-
O=C(NCC1CC1)[C@H]1[C@H](CO)[C@H]2Cn3c(ccc(-c4cccnc4)c3=O)[C@@H]1N2Cc1nccs1	0	-	0	0	0	-
CC(C)C[C@@H](COc1ccccc1)N1CCN(CCc2ccccc2)CCC1=O	101	0	0	0	0	-
O=C(N/N=C/c1cc2c(cc1Cl)OCO2)c1cc(-c2ccccc2)n[nH]1	0	-	0	-23.9	0	0
O=C(CCc1ccccc1)c1ccc2c(c1)OCCCO2	-	0	-	-	-	-
Cc1ccc(S(=O)(=O)N2C[C@H](O)COC[C@@H]3O[C@H](CC(=O)NCC4CCCCC4)CC[C@H]32)cc1	0	-	0	0	0	0
COc1ccc(-c2cn(-c3ccc(Cl)cc3)c3[n+]2CCCCC3)cc1	0	0	0	-35	0	-
CNC(=O)c1ccc(-c2nc(-c3ccccc3)cs2)cc1	0	0	0	0	0	0
CC(=O)N1c2c(cc(Br)cc2S(=O)(=O)N2CCOCC2)CC1C (stereo not given)	-	0	-	-	-	0
Cc1ccc(-c2csc(NC(=O)c3ccc(S(=O)(=O)N4CCc5ccccc54)cc3)n2)cc1	25	0	0	0	0	0
CNC(=O)c1ccc(-c2cc3onc(-c4ccccc4)c3c(=O)n2C)cc1	0	0	0	-27.8	0	0
C[C@H]1CN([C@@H](C)CO)S(=O)(=O)c2ccc(C#CCN(C)C)cc2O[C@@H]1CN(C)C(=O)C1CCC1	27	-	0	0	0	0
Cc1ccc(C(OCC(C)(C)C[N+](C)(C)C)c2ccccc2)cc1 (stereo not given)	0	0	0	0	38.6	0
Cc1ccc(C)c(OCCC(=O)Nc2cccc(S(=O)(=O)NC3=NCCCCC3)c2)c1	0	0	0	-22	0	-
Cc1cc(C)cc(NC(=O)Nc2ccc(-n3ccc(C(F)(F)F)n3)cc2)c1	0	0	0	0	0	0
CN(Cc1nc2ccccc2c(=O)[nH]1)C(=O)c1cccc(S(=O)(=O)N2CCc3ccccc32)c1	44	0	0	0	0	0
CO[C@H]1CN(C)C(=O)c2cc(NS(=O)(=O)c3ccc(Cl)cc3)ccc2OC[C@H](C)N(C)C[C@H]1C	0	-	0	0	0	0
CCC(=O)N1CCCCN2[C@H](C1)[C@H](c1ccc(-c3cccnc3)cc1)[C@@H]2CO	38	-	0	0	0	0
CCOC(=O)Cc1csc(NC(=O)Nc2ccc(OC(F)(F)F)cc2)n1	0	0	0	-21	0	-
CC(C)(C)C1CCC(CN2C(Nc3ccccc3)=NC[C@@H]2Cc2ccccc2)CC1 (stereo not given in full)	0	0	86	0	0	?
C=CCn1cccc(C(=O)Nc2ccc(C)c(C)c2)c1=O	0	0	0	-29.9	0	0
c1ccn(-c2ncnc3sc4c(c23)CCCC4)c1	-	0	-	-	-	0
SMILES	DENV2 CPE rescue	CaV13 ICDI inh	INS-1E GSIS act	rRNA inh HTS	ERAP1 inh	PGC1a acetyl inh
CCC(=O)N(C)C[C@@H]1Oc2cc(C#CCC(C)C)ccc2S(=O)(=O)N([C@@H](C)CO)C[C@@H]1C	0	-	0	0	0	0
C[C@@H]1CCCCO[C@H](CN(C)C(=O)Nc2ccccc2)[C@H](C)CN([C@H](C)CO)C(=O)c2cc(NC(=O)C3CCCCC3)ccc2O1	-	-	0	0	-	0
N#Cc1nc(N2CCOCC2)nc(N2CCOCC2)n1	-	0	57	-	-	0
COc1cc2c(cc1OC)CN(Cc1ccccc1)CC2	0	0	0	0	0	0
Cc1c(Br)c([N+](=O)[O-])nn1CC(=O)Nc1sc2c(c1C(=O)OC(C)C)CCCC2	-	0	46	-	-	0
COCCNC(=O)C[C@@H]1CC[C@@H]2[C@@H](COc3ccc(NC(=O)C4CCOCC4)cc3C(=O)N2C)O1	21.1	-	0	0	0	0
CNC[C@H]1Oc2ccc(NC(=O)NC3CCCCC3)cc2CC(=O)N([C@H](C)CO)C[C@H]1C	?	-	0	0	0	0
CCn1c(SCc2nc(-c3ccc(OC)c(OC)c3)no2)nnc1-c1cccs1	0	0	0	-32	0	0
CCCCC(=O)N1CCN(c2nc3ccc(Br)cc3s2)CC1	0	0	0	-19.6	0	0
CC(C)(C)c1ccc(/C=N/Nc2ccc(C(=O)O)cc2)cc1	0	-	0	0	0	0
CO[C@H]1CN(C)C(=O)c2ccc(NC(=O)c3cc(C)on3)cc2OC[C@H](C)N(C(=O)C2CC2)C[C@H]1C	0	-	0	0	0	-
Cc1ccc(C(=O)CNc2ccc(Cl)cc2)cc1	0	0	0	0	0	-
CN(C)CC(O)c1ccc(C=Cc2ccc(Cl)cc2)cc1 (stereo not given)	0	0	0	0	0	51
Cn1nc(C(=O)N2CCCCC2)c2c1-c1ccccc1S(=O)(=O)C2	0	0	0	0	0	48
